Values joined by “and” are separate entries in the source; they are usually repeats but may differ in a detail not shown here. Identical values can stand only once. Inconclusive results are not listed. Active and inactive are the calls of the source. Unless noted, calls come from the whole dose curve; as a rule, active = well fitted curve in the direction sought with a large enough effect; inconclusive = small, poorly fitted or top-dose-only effect, or another doubt; inactive = no such curve, though single readings can be large; an effect the other way counts as inactive or inconclusive.
Tests used:
[1] = Counterscreen qHTS for small molecule stabilizers of the endoplasmic reticulum resident proteome: GLuc-NoTag assay (AID 1508627); note: potency is the fitted concentration of half-maximal effect
Summary of the method: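 Luminescence of Gaussia luciferase secreted into the medium (coelenterazine, 0.07x final, unlysed cells) was the read-out. Human SH-SY5Y neuroblastoma cells constitutively secreting untagged GLuc received compound for 19 h, then 100 nM thapsigargin for 4 h.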

[2] = Confirmatory qHTS for small molecule stabilizers of the endoplasmic reticulum resident proteome: Secreted ER Calcium Modulated Protein (SERCaMP) assay (AID 1508628); note: nearly all actives have a fitted effect of over 40% in size; note: potency is the fitted concentration of half-maximal effect
Summary of the method: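 We seeded SH-SY5Y-GLuc-SERCaMP cells, added compounds (three concentrations in the primary run, eleven up to 76.6 uM in confirmation), incubated 16 h, depleted ER calcium with thapsigargin, and read luciferase 4 h later.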

[3] = target: Papain (Carica papaya) (UniProt P00784); assay: Primary qHTS assay for inhibitors of the protease papain (AID 1645873);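 note: papain turnover of Z-FR-AMC read as the AMC fluorescence gain over 10 min; series mostly up to about 50 µM; % is set by controls: 0 for no effect and ±100 for the full control effect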
Papain (Carica papaya), sequence (P00784 whole entry, looked up): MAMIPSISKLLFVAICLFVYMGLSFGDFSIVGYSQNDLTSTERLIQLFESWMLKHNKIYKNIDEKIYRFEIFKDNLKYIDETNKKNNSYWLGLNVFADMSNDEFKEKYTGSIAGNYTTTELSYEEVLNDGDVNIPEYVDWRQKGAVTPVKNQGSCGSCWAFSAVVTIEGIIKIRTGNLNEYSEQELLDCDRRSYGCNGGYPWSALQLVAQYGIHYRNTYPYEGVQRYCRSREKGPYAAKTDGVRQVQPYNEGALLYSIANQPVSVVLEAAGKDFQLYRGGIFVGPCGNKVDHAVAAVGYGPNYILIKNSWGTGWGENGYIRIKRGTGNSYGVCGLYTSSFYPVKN

[4] = Cell Viability qHTS for small molecule stabilizers of the endoplasmic reticulum resident proteome (AID 1508629); settings: cell viability counter-screen, 100 nM thapsigargin for final 4 h;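 note: human SH-SY5Y neuroblastoma cells carrying the GLuc-SERCaMP reporter; compound exposure about 46 h in total before the viability read; % is set by controls: 0 for no effect and ±100 for the full control effect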
[5] = A High-Content qHTS Against Drug Library for the Identification of Small Molecules that Inhibit DYT1 Early Onset Primary Dystonia-Associated Cell Pathology (AID 1645839; calls by dose curve; note: series mostly up to about 46 µM)
Summary of the method: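 In this high-content image screen, delE TorsinA mislocalization in inducible Flp-In 293 cells is scored as %pathology, with cell count serving as the counterscreen. Compound exposure lasts 48 h under tetracycline induction in reduced-serum medium.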

[6] = target: Cytochrome P450 2D6 (Homo sapiens) (UniProt P10635); assay: Cytochrome P450 family 2 subfamily D member 6 (CYP2D6) small molecule antagonists: luciferase biochemical (cell-free) qHTS assay (AID 1645840; active = well fitted curve in the direction sought with a large enough effect in the repeat runs; an effect the other way counts as inactive or inconclusive; note: nearly all actives have a fitted effect of over 55% in size; note: potency is the fitted concentration of half-maximal effect)
Cytochrome P450 2D6 (Homo sapiens), sequence (P10635 whole entry, looked up): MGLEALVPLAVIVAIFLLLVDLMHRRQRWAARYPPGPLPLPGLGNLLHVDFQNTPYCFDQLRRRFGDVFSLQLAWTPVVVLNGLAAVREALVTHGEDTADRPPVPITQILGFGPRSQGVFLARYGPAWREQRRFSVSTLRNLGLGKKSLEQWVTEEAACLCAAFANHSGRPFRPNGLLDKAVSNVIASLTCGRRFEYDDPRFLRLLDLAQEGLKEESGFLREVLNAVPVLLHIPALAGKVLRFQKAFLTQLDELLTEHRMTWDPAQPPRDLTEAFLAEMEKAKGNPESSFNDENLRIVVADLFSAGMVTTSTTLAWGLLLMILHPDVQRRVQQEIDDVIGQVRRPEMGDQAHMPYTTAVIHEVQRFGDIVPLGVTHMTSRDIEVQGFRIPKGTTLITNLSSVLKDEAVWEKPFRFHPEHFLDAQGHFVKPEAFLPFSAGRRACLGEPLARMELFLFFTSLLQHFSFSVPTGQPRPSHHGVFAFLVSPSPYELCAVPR
Summary of the method: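 P450-Glo luminescent screen: recombinant CYP2D6 enzyme–proluciferin substrate mix preincubated with compound 10 min at room temperature, then NADPH regeneration added for 1 h at room temperature. Detection reagent added for 20 min; luciferin light read as relative luminescence units.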

[7] = target: Cytochrome P450 2C9 (Homo sapiens) (UniProt P11712); assay: Cytochrome P450 family 2 subfamily C member 9 (CYP2C9) small molecule antagonists: luciferase biochemical (cell-free) qHTS assay (AID 1645842; active = well fitted curve in the direction sought with a large enough effect in the repeat runs; an effect the other way counts as inactive or inconclusive; note: nearly all actives have a fitted effect of over 55% in size; note: potency is the fitted concentration of half-maximal effect)
Cytochrome P450 2C9 (Homo sapiens), sequence (P11712 whole entry, looked up): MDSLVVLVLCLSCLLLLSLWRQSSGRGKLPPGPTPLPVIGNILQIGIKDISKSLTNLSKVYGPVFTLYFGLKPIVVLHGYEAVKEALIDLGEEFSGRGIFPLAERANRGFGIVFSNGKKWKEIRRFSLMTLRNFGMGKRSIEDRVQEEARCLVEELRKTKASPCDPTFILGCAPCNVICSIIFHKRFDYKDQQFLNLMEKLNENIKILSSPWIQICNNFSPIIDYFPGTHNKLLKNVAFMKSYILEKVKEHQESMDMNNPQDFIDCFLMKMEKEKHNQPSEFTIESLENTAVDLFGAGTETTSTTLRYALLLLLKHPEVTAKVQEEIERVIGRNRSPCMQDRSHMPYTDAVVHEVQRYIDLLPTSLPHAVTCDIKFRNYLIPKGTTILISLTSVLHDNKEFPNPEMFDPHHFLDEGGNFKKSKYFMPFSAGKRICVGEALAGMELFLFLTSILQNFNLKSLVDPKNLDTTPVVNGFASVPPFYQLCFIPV
Summary of the method: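 Luminescence, after 20 min with luciferin detection reagent, reflected CYP2C9 turnover during a 1 h NADPH-driven reaction at 37C. Enzyme-substrate mix contained 0.4% bovine serum albumin and was preincubated with compound 10 min at room temperature.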

[8] = Primary qHTS for inhibitors of nuclear receptor binding SET domain protein 2 (NSD2) in an isogenic RCH-ACV NSD2 p.E1099K mutant (9B) (AID 1645876); note: nearly all actives have a fitted effect of over 70% in size; note: potency is the fitted concentration of half-maximal effect
[9] = Primary qHTS for small molecule stabilizers of the endoplasmic reticulum resident proteome: Secreted ER Calcium Modulated Protein (SERCaMP) assay (AID 1508630); note: % is set by controls: 0 for no effect and ±100 for the full control effect
Summary of the method: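 GLuc-SERCaMP-expressing SH-SY5Y cells, pretreated 16 h with compound, are challenged with thapsigargin to empty ER calcium stores; after 4 h, coelenterazine is added directly to the medium and luminescence is imaged.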

[10] = target: Cytochrome P450 3A4 (Homo sapiens) (UniProt P08684); assay: Cytochrome P450 family 3 subfamily A member 4 (CYP3A4) small molecule antagonists: luciferase qHTS assay (AID 1645841; active = well fitted curve in the direction sought with a large enough effect in the repeat runs; an effect the other way counts as inactive or inconclusive; note: nearly all actives have a fitted effect of over 45% in size)
Cytochrome P450 3A4 (Homo sapiens), sequence (P08684 whole entry, looked up): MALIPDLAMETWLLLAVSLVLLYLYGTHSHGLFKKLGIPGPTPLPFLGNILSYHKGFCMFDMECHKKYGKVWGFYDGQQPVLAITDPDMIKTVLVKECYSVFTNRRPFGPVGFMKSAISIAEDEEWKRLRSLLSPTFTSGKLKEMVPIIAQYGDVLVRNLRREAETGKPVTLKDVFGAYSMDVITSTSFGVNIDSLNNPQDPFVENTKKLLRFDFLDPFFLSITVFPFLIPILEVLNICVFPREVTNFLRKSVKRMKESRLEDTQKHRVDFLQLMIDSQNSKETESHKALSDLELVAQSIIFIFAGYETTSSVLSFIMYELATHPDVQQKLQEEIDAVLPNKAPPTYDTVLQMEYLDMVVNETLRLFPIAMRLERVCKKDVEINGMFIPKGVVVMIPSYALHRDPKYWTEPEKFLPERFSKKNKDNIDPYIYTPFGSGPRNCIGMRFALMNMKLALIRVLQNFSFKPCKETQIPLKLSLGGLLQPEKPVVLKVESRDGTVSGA
Summary of the method: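 Luminescent CYP3A4 activity readout: compounds plus enzyme-substrate mix 10 min at room temperature, reaction started with NADPH regenerating system for 1 h, stopped with detection reagent, read after 20 min. Ketoconazole served as control.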

CN1C[C@H](C(=O)N[C@]2(C)O[C@@]3(O)[C@@H]4CCCN4C(=O)[C@H](Cc4ccccc4)N3C2=O)C[C@@H]2c3cccc4[nH]cc(c34)C[C@H]21
active: Potency [2] 25.1 µM
inactive: Potency [1] | Potency [3]

O=C(O)CN(CCN(CC(=O)O)CC(=O)O)CCN(CC(=O)O)CC(=O)O
inactive: Potency [1] | Potency [2] | max response [4] 25% | Potency [5] | Potency [6] | Potency [7] | Potency [3] | Potency [8]

COC(=O)[C@H]1[C@H]2C[C@@H]3c4[nH]c5cc(OC)ccc5c4CCN3C[C@H]2C[C@@H](OC(=O)c2cc(OC)c(OC)c(OC)c2)[C@@H]1OC
inactive: Potency [8]
active: Potency [2] 15.8 µM | Potency [6] 15.5 µM

CCOC(=O)C1=C(C)NC(C)=C(C(=O)OC)C1c1cccc([N+](=O)[O-])c1 (centres undefined)
inactive: Potency [9] | Potency [5] | Potency [3]
active: Potency [6] 13.8 µM | Potency [7] 0.436 µM

COc1cc(C(=O)OCCCN2CCCN(CCCOC(=O)c3cc(OC)c(OC)c(OC)c3)CC2)cc(OC)c1OC
inactive: Potency [1] | max response [4] -32.9% | Potency [3]

CCOC(=O)c1cnc2c(cnn2CC)c1NN=C(C)C
inactive: Potency [1] | max response [4] 4.21% | Potency [5] | Potency [6]
active: Potency [7] 13.8 µM

C(=C\c1ccccc1)/CN1CCN(C(c2ccccc2)c2ccccc2)CC1
inactive: Potency [1] | Potency [3] | Potency [8]

CC1=C(C)C(=O)C(CCCCC#CCCCC#CCO)=C(C)C1=O
active: Potency [6] 4.9 µM | Potency [7] 3.09 µM | Potency [8] 18.8 µM
inactive: Potency [1] | Potency [5] | Potency [3]

CCCC(C(=O)OCCN(CC)CC)(c1ccccc1)c1ccccc1
inactive: Potency [3]
active: Potency [1] 17.8 µM | Potency [6] 0.0347 µM | Potency [7] 6.17 µM | Potency [8] 13.3 µM

OC(CCN1CCCCC1)(c1ccccc1)C1CCCCC1 (centres undefined)
inactive: Potency [1] | max response [4] 13.7% | Potency [7] | Potency [3]
active: Potency [2] 35.5 µM | Potency [6] 1.74 µM

CN(C)[C@@H]1C(=O)C(C(N)=O)=C(O)[C@@]2(O)C(=O)C3=C(O)c4c(O)ccc(Cl)c4[C@@H](O)[C@H]3C[C@@H]12
inactive: Potency [9] | Potency [5] | Potency [6] | outcome [10]

NC(N)=N/N=C/c1c(Cl)cccc1Cl
active: Potency [6] 9.77 µM
inactive: Potency [9] | Potency [5] | Potency [7] | Potency [3]

O=C1CC2(CCCC2)CC(=O)N1CCCCN1CCN(c2ncccn2)CC1
active: Potency [6] 17.4 µM and 13.5 µM
inactive: Potency [9] | Potency [5] | Potency [7] | Potency [3] | Potency [8]

COc1ccc2c(c1OC)C(=O)O[C@@H]2[C@H]1c2c(cc3c(c2OC)OCO3)CCN1C
inactive: Potency [9] | Potency [5] | Potency [3]
active: Potency [6] 4.9 µM | Potency [7] 0.11 µM

CN(C(=O)CCCOc1ccc2[nH]c(=O)ccc2c1)C1CCCCC1
inactive: Potency [9] | Potency [5] | Potency [6] | Potency [3]
active: Potency [7] 13.8 µM

CC(=O)Nc1nnc(S(N)(=O)=O)s1
inactive: Potency [9] | Potency [5] | Potency [6] | outcome [10] | Potency [7] | Potency [3] | Potency [8]

CCc1cccc(N(C)C(N)=Nc2cccc3ccccc23)c1
inactive: max response [4] -28.6% | Potency [3]
active: Potency [1] 39.8 µM | Potency [2] 15.8 µM | Potency [6] 0.11 µM

C[C@]12CCC(=O)C=C1CC[C@@H]1[C@@H]2CC[C@@]2(C)[C@H]1CC[C@]2(O)C(=O)CO
inactive: Potency [9] | Potency [5] | Potency [6] | Potency [7]

CCN(CC)CCCN(c1ccccc1)C1Cc2ccccc2C1
active: Potency [2] 39.8 µM | Potency [6] 0.0389 µM
inactive: Potency [1] | Potency [7] | Potency [3]

O=C(CCCN1CCC(O)(c2cccc(C(F)(F)F)c2)CC1)c1ccc(F)cc1
inactive: max response [4] -8.14% | Potency [5] | Potency [7] | Potency [3]

CCn1ccnc1CC1COc2ccccc2O1 (centres undefined)
inactive: Potency [9] | Potency [5] | Potency [7] | Potency [3] | Potency [8]
active: Potency [6] 1.74 µM

OCCN1CCN(CCCN2c3ccccc3C=Cc3ccccc32)CC1
active: Potency [6] 13.8 µM
inactive: Potency [1] | max response [4] -5.61% | Potency [7]

CN(C)CC/C=C1\c2ccccc2COc2ccccc21
inactive: Potency [1] | Potency [7] | Potency [3]
active: Potency [6] 1.95 µM

c1cc(CN2CCCCC2)cc(OCCCNc2nc3ccccc3s2)c1
active: Potency [2] 12.6 µM | Potency [6] 1.74 µM
inactive: Potency [1] | max response [4] -7.44% | Potency [7] | Potency [3]

CN(C)CC[C@@H](c1ccc(Br)cc1)c1ccccn1
active: Potency [6] 4.9 µM
inactive: Potency [1] | Potency [9] | Potency [5] | Potency [7] | Potency [3] | Potency [8]

CN(C)C/C=C(/c1ccc(Br)cc1)c1cccnc1
inactive: Potency [1] | max response [4] 4.56% | Potency [7] | Potency [3] | Potency [8]

CN(C)CCCN1c2ccccc2Sc2ccccc21
inactive: max response [4] -13.5% | Potency [3]

C[N+](C)(C)CCOC(N)=O
inactive: Potency [9] | Potency [5] | Potency [6] | Potency [7] | Potency [3]

N[C@@H](COP(=O)(O)O)C(=O)O
inactive: Potency [9] | Potency [5] | Potency [6] | outcome [10] | Potency [7] | Potency [3] | Potency [8]

COC(=O)[C@@H](N)Cc1ccc(O)c(O)c1
inactive: max response [4] -5.59% | Potency [5] | Potency [6] | Potency [7] | Potency [3]
active: Potency [2] 35.5 µM

Source: PubChem BioAssay (NCATS)
